These results are taken from PubChem BioAssay AID651871 (Sanford-Burnham Center for Chemical Genomics, 2012).

Structures are written as SMILES. “And” between values parts separate entries of the source, which are not always exact repeats. Equal entries are not always repeated.

The test system of the assay is H9c2. In words: cardiomyocyte survival under oxidative or metabolic stress – cell-based, panel, H9c2 and HL-1, ATP luminescence, set 2, SAR follow-up (AID 651871).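 Further: cells exposed to stressor for 2 h before ATP readout; reference of the scale not given here.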 The following applies: H9c2/HL-1 cardiomyocytes, 2-deoxyglucose stress, with 2-deoxyglucose; run 9, at 79 µM (top of the series).

`COc1ccc2nc(-c3cc(OC)c(OC)c(OC)c3)cc(C(=O)NCC(=O)Nc3ccc(C(C)=O)cc3)c2c1`: the activity (protection/inhibition) turned out to be 84.5%.

In the case of `CCOC(=O)c1cccc(NC(=O)CNC(=O)c2cc(-c3cc(OC)c(OC)c(OC)c3)nc3ccccc23)c1`, the activity (protection/inhibition) was 90.9%.

In the case of `COc1ccc2c(c1OC)C(=O)N1c3ccccc3C(=O)N(Cc3cccc(Cl)c3Cl)C21` (stereo not drawn), the activity (protection/inhibition) was 81.1% and 78.3% and -1.59%.
